From PubChem BioAssay (Tox21) come the findings set out here.

Assay [1] can be described thus: qHTS assay to identify small molecule agonists of the progesterone receptor (PR) signaling pathway - cell viability counter screen (AID 1346799; calls by dose curve; also: nearly all actives have a fitted effect of over 45% in size). In a few lines:
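Multiplexed viability read: CellTiter-Glo luminescence, 30 min RT, following LiveBLAzer FRET measurement on PR-UAS-bla HEK293T cells exposed to compounds 16 hr.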
Background: qHTS replaces the single test concentration by a dilution series.

The nature of assay [2]: qHTS assay to identify small molecule antagonists of the TGF-beta/Smad signaling pathway - cell viability counter screen (AID 1346824). Also: nearly all actives have a fitted effect of over 50% in size. In a few lines: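 SBE-bla HEK 293T cells, incubated overnight, then compound plus 0.25 ng/mL TGF-beta1 (stock added) for 5 hr at 37 C. Viability was read in the same wells by CellTiter-Glo luminescence after 30 min at room temperature.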

The nature of assay [3]: qHTS assay to identify small molecule agonists of the TGF-beta/Smad signaling pathway - cell viability counter screen (AID 1346829). Also: top concentration of the series differs between compounds; nearly all actives have a fitted effect of over 45% in size. In a few lines: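 After overnight seating at 37 C and 5% CO2, reporter cells got compounds for 5 hr and FRET substrate for 2 hr; cell viability then came from CellTiter-Glo luminescence.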
Assay [4] in a line: qHTS assay to identify small molecule agonists of the TGF-beta/Smad signaling pathway (AID 1346859; active = well fitted activation curve with a large enough effect in the signal ratio in the repeat runs, not every such curve was filed as active; the % refers to the signal ratio; also: series mostly up to about 77 µM). Summed up:
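Screening used HEK 293T SBE-bla cells at 4,000/well. Test agents: 5 hr, 37 C. Detection: FRET substrate, 2 hr RT, then excitation 405 nm with emissions at 460 and 530 nm.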

The target in assay [5] is Thyrotropin-releasing hormone receptor (Homo sapiens) (UniProt P34981). Kind of assay: qHTS assay to identify small molecule antagonists of the thyrotropin-releasing hormone receptor (TRHR) signaling pathway (AID 1346877; active = well fitted inhibition curve with a large enough effect in the repeat runs, not every such curve was filed as active; also: series mostly up to about 51 µM). In a few lines:
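Kinetic fluorescence (3 min, 1 s resolution) following stimulation with TRH at 1 nM final; HEK293 cells bearing human TRHR; 5 min compound preincubation at RT; concentration-response over 15 points, triplicates.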

Assay [6] has the same target. Briefly: qHTS assay to identify small molecule agonists of the thyrotropin-releasing hormone receptor (TRHR) signaling pathway (AID 1346891; calls by dose curve; also: series mostly up to about 58 µM). Summed up:
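Readout was intracellular calcium fluorescence in TRHR-Hek293 cells. Cells were incubated 18 h, dye-loaded 2 h at 37 °C, and treated with compound in agonist mode.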

Assay [7] is described as follows: Human pregnane X receptor (PXR) small molecule agonists, qHTS cell viability counter screen (AID 1346977). Also: nearly all actives have a fitted effect of over 50% in size. Summed up:
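In each well, the PXR reporter HepG2 line was checked for viability: CellTiter-Fluor reagent added 23hr post-dosing, fluorescence read after 1hr incubation at 37C.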

A short description of assay [8]: Caspase-3/7 induction in HepG2 cells by small molecules, qHTS assay (AID 1346978). Also: nearly all actives have a fitted effect of over 15% in size. Summed up: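 Wild-type HepG2 cells, 2,000/well, settled 5 hr at 37 C and 5% CO2, then compound-treated for 17 hr; caspase-3/7 activity read by luminescent Caspase-Glo 3/7 after 30 min at room temperature.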
The nature of assay [9]: Caspase-3/7 induction in CHO-K1 cells by small molecules, qHTS cell viability counter screen (AID 1346979). Also: nearly all actives have a fitted effect of over 35% in size. Summed up:
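Following a 5hr settling period, CHO-K1 cells at 1,500 per well received DMSO-dissolved compounds. Cell viability was quantified 16hr later by CellTiter-Fluor fluorescence, measured after 1hr with reagent at 37C.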

Assay [10] in a line: Caspase-3/7 induction in CHO-K1 cells by small molecules, qHTS assay (AID 1346980). Also: nearly all actives have a fitted effect of over 15% in size. In a few lines: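 Wild-type CHO-K1 cells exposed to compounds for 17hr at 37 C, 5% CO2. Caspase-3/7 activity then measured by Caspase-Glo 3/7 luminescence after 30min at room temperature.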
Assay [11] can be described thus: Caspase-3/7 induction in HepG2 cells by small molecules, qHTS cell viability counter screen (AID 1346981). Also: series mostly up to about 92 µM; nearly all actives have a fitted effect of over 30% in size. In a few lines: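 In this quantitative HTS counter screen, compounds delivered in DMSO were left on unmodified HepG2 cells for 16 hr at 37 C. Viability was then determined fluorometrically with CellTiter-Fluor, in parallel with caspase-3/7 induction in the same wells.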

The target of assay [12] is Nuclear receptor subfamily 1 group I member 2 (Homo sapiens) (UniProt O75469). Kind of assay: Human pregnane X receptor (PXR) small molecule agonists, qHTS assay (AID 1346982). Also: nearly all actives have a fitted effect of over 35% in size. Also: potency is read from the fitted curve at half-maximal effect. Summed up:
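Reporter HepG2 cells expressing PXR-Luc are cultured in charcoal-stripped FBS (5%), treated with compounds for 24 hr at 37 C, and assayed by ONE-Glo luminescence after 30 min at room temperature.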

For assay [13], the target named is Cytochrome P450 2D6 (Homo sapiens) (UniProt P10635). Kind of assay: Cytochrome P450 Family 2 Subfamily D Member 6 (CYP2D6) small molecule antagonists: luciferase reporter qHTS assay (AID 1671196). Also: series mostly up to about 120 µM; nearly all actives have a fitted effect of over 50% in size. Summed up:
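Test chemicals meet CYP2D6 plus proluciferin substrate (10 min, RT); NADPH regenerating solution then drives turnover for 1 h. Detection reagent halts the reaction; luminescence measured after 20 min.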
In general terms: In a reporter assay the amount or activity of a reporter protein is the signal.

The target in assay [14] is Cytochrome P450 2C19 (Homo sapiens) (UniProt P33261). Briefly: Cytochrome P450 Family 2 Subfamily C Member 19 (CYP2C19) small molecule antagonists: luciferase reporter qHTS assay (AID 1671197). Also: nearly all actives have a fitted effect of over 65% in size. Also: potency is read from the fitted curve at half-maximal effect. Summed up: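 Inhibition of CYP2C19 was scored from loss of luminescence in a P450-Glo proluciferin substrate assay, NADPH-started and run 1 h at 37C, with ketoconazole as positive control.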
Sequence of Cytochrome P450 2C19 (Homo sapiens) (P33261 whole entry, looked up): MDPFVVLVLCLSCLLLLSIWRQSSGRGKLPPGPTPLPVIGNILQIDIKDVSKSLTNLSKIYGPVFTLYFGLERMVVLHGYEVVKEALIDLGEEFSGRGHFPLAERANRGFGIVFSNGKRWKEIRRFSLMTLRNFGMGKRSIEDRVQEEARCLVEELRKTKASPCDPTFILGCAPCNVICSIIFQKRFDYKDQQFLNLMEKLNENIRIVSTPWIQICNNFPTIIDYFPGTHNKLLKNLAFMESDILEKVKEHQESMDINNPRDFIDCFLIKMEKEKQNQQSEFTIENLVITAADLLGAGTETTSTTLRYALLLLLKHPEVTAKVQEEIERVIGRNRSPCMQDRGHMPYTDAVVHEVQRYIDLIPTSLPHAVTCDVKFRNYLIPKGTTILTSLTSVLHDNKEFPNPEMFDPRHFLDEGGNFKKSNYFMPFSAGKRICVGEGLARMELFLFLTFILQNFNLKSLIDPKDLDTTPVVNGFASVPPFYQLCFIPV

For assay [15], the target named is Cytochrome P450 2C9 (Homo sapiens) (UniProt P11712). Briefly: Cytochrome P450 Family 2 Subfamily C Member 9 (CYP2C9) small molecule antagonists: luciferase reporter qHTS assay (AID 1671198). Also: nearly all actives have a fitted effect of over 50% in size. Also: potency is read from the fitted curve at half-maximal effect. In a few lines:
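P450-Glo proluciferin substrate with CYP2C9 enzyme; 10 min RT preincubation, then NADPH regeneration 1 h at 37C; luciferin detection reagent 20 min RT, luminescence in relative luminescence units.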

In assay [16] the target is Cytochrome P450 1A2 (Homo sapiens) (UniProt P05177). Briefly: Cytochrome P450 Family 1 Subfamily A Member 2 (CYP1A2) small molecule antagonists: luciferase reporter qHTS assay (AID 1671199). Also: nearly all actives have a fitted effect of over 50% in size. Also: potency is read from the fitted curve at half-maximal effect. In a few lines:
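Steps: enzyme-substrate mix dispensed; test compounds and furafylline control pinned in; 10 min room temperature; NADPH regeneration solution added, 1 h; reaction stopped with luciferin detection reagent; luminescence read after 20 min.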

For assay [17], the target named is Voltage-gated inwardly rectifying potassium channel KCNH2 (Homo sapiens) (UniProt Q12809). Kind of assay: Human Ether-a-go-go-Related Gene (hERG) channel small molecule antagonists: fluorescence cell-based qHTS assay (AID 1671200). In a few lines:
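In this thallium-flux screen, overnight-cultured U2OS cells bearing the channel are dye-loaded in darkness for an hour, rested 10 min at room temperature, and then monitored kinetically at 480/540 nm for two minutes post-stimulus.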
Background: Block of hERG is tested as a sign of cardiac risk.

The target of assay [18] is Cytochrome P450 3A4 (Homo sapiens) (UniProt P08684). Briefly: Cytochrome P450 Family 3 Subfamily A Member 4 (CYP3A4) small molecule antagonists: luciferase reporter qHTS assay (AID 1671201). In a few lines: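 CYP3A4 activity was followed with a P450-Glo proluciferin substrate. Test compounds in DMSO were preincubated 10 min; NADPH regeneration then ran 1 h, and light output was read 20 min after detection reagent.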
Sequence of Cytochrome P450 3A4 (Homo sapiens) (P08684 whole entry, looked up): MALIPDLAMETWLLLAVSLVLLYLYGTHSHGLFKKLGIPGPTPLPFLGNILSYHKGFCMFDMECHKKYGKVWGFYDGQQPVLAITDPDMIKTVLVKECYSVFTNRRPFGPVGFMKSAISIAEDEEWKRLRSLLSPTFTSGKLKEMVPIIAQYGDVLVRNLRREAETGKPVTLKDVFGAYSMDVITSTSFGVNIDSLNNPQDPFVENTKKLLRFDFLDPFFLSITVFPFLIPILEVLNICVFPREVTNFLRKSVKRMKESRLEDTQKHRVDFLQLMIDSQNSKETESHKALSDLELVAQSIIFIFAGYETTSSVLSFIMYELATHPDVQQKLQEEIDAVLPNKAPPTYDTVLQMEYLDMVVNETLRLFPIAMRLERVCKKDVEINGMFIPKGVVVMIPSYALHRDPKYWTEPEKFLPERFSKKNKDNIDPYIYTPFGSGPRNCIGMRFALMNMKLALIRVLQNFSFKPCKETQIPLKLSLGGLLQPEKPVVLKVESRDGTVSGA

Assay [19] addresses Nuclear receptor subfamily 1 group I member 2 (Rattus norvegicus) (UniProt Q9R1A7). Kind of assay: Rat pregnane X receptor (rPXR) activation by small molecules, qHTS assay (AID 1346983). Also: potency is read from the fitted curve at half-maximal effect; nearly all actives have a fitted effect of over 20% in size. To be noted: rPXR luciferase reporter cells, One-Glo luminescence, 24 h; max activation: stronger effect = higher value. In a few lines: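 Cell-based rPXR activation assay: rPXR cells, 2,000 per well, rested 5hr at 37 C, then exposed to compounds in DMSO for 24 hr at 37 C. Luciferase activity read by One-Glo luminescence after 30 min at room temperature.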

Assay [20] deals with Nuclear receptor subfamily 1 group I member 2 (Homo sapiens) (UniProt O75469). Briefly: Human pregnane X receptor (PXR) activation by small molecules, qHTS assay (AID 1346985). Also: nearly all actives have a fitted effect of over 40% in size. In a few lines: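 DPX-2 cells (HepG2 co-transfected with a PXR response element and a CYP3A4-promoter luciferase construct) were seeded at 2,000 per well, rested 5 hr at 37C, then exposed to DMSO-dissolved compounds for 24 hr. Activation was read as luciferase luminescence.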
Sequence of Nuclear receptor subfamily 1 group I member 2 (Homo sapiens) (O75469 whole entry, looked up): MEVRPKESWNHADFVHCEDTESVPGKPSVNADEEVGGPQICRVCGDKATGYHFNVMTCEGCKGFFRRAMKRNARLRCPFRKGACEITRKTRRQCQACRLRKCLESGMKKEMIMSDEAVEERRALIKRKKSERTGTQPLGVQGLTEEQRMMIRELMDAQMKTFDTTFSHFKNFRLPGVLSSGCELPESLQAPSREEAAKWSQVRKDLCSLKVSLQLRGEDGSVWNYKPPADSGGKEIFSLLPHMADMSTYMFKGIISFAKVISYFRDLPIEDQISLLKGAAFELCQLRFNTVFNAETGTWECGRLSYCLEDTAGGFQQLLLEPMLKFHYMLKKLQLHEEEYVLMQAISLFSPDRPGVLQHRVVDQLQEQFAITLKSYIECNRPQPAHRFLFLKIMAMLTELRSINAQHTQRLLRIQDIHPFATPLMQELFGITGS

“And” between values parts separate entries of the source, which are not always exact repeats. Equal values may be shown once. Inconclusive results are not listed. Where a structure was tested more than once in an assay, its records may differ in their call. The source made the active and inactive calls. Unless noted, calls follow the shape of the dose curve; as a rule, active = well fitted curve in the direction sought with a large enough effect in the repeat runs; inconclusive = weak or mixed curves; inactive = no such curve, though single readings can be large; an effect the other way counts as inactive or inconclusive.

Sequence of Cytochrome P450 2D6 (Homo sapiens) (P10635 whole entry, looked up): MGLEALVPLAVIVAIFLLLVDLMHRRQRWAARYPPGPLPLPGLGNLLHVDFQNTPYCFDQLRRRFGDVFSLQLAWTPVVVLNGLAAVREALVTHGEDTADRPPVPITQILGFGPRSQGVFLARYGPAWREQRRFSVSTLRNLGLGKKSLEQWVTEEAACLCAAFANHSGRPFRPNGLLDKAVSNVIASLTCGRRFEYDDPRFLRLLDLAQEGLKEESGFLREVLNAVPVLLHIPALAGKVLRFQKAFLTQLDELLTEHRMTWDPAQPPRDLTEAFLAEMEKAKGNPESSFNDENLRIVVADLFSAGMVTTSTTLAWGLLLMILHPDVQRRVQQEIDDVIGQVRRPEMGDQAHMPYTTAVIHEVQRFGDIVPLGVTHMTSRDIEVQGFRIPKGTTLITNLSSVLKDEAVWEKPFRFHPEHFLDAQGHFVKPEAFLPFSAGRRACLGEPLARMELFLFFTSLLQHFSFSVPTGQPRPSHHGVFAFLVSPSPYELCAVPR
Sequence of Thyrotropin-releasing hormone receptor (Homo sapiens) (P34981 whole entry, looked up): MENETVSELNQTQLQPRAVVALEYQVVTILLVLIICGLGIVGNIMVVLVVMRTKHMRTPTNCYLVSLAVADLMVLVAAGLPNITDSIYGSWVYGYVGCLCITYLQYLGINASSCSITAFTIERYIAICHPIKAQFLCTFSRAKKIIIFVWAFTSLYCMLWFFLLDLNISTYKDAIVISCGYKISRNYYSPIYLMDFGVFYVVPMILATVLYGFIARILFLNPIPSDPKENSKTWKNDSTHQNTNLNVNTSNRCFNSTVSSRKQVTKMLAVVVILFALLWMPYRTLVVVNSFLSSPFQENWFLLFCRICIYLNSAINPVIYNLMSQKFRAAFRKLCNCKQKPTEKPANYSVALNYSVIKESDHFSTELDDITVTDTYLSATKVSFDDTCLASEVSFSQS
Sequence of Cytochrome P450 1A2 (Homo sapiens) (P05177 whole entry, looked up): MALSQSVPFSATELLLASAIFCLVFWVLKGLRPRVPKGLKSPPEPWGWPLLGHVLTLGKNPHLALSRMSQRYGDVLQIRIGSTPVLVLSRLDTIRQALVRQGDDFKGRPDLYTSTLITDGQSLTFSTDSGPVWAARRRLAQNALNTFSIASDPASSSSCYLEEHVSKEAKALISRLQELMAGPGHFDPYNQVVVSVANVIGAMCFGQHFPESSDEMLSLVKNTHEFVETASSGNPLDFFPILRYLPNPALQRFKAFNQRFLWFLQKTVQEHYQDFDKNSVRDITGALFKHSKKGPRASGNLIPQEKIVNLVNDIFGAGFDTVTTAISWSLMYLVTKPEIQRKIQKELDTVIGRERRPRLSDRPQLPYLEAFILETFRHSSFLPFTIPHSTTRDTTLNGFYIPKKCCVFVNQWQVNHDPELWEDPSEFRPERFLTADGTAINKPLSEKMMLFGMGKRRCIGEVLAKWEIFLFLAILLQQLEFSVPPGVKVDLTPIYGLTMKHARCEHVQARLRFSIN
Sequence of Cytochrome P450 2C9 (Homo sapiens) (P11712 whole entry, looked up): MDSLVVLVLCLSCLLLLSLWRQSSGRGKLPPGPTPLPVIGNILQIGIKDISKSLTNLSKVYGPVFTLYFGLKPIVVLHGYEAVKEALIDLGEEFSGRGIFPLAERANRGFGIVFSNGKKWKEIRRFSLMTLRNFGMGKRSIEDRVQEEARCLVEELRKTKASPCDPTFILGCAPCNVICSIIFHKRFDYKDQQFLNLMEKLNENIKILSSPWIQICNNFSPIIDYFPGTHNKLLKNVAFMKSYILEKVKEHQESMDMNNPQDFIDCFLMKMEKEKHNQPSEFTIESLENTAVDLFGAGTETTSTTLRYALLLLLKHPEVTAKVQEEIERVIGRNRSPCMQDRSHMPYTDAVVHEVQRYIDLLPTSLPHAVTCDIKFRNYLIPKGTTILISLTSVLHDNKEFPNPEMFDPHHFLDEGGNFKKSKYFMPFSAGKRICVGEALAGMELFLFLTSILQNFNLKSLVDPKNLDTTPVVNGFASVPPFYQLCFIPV
Sequence of Voltage-gated inwardly rectifying potassium channel KCNH2 (Homo sapiens) (Q12809 whole entry, looked up): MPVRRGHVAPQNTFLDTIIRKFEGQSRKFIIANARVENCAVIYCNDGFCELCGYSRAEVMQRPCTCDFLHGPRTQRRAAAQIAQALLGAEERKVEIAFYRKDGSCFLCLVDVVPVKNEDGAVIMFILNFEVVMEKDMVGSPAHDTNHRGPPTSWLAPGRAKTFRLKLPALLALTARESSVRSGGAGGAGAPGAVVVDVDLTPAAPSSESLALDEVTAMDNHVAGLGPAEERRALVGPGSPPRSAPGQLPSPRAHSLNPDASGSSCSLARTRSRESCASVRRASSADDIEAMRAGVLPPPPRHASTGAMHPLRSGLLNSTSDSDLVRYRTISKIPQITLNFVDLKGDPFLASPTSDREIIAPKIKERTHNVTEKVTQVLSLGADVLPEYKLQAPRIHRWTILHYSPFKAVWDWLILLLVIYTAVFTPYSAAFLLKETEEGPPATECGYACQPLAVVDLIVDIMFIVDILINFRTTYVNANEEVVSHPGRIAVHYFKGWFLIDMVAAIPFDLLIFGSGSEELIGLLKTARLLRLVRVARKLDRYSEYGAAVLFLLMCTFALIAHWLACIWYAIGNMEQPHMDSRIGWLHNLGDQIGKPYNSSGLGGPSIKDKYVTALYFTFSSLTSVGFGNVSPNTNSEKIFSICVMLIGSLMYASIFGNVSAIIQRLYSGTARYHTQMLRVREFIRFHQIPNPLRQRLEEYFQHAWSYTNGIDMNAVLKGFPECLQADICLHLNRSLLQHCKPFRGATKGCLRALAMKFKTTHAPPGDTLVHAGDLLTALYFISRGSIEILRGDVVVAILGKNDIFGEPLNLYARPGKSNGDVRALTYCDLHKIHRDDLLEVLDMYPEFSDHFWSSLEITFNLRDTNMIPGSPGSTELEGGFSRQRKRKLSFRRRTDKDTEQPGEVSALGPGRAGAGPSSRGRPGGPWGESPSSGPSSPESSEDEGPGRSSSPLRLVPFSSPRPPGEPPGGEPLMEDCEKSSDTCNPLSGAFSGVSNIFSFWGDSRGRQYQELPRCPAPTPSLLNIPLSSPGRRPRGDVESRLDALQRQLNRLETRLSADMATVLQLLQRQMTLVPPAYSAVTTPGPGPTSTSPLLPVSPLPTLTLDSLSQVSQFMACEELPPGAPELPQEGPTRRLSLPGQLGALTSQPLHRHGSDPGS
Sequence of Nuclear receptor subfamily 1 group I member 2 (Rattus norvegicus) (Q9R1A7 whole entry, looked up): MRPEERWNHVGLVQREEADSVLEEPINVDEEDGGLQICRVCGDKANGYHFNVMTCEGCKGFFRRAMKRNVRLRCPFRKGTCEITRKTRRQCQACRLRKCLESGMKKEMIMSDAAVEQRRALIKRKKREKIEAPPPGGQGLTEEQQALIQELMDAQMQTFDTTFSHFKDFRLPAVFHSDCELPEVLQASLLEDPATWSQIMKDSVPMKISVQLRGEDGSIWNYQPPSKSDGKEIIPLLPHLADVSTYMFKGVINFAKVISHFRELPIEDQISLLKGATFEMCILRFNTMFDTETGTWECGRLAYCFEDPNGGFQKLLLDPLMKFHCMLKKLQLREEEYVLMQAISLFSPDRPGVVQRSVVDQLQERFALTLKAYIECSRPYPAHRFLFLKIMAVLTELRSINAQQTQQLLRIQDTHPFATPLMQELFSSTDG

Consider `O=C(OCCOCCOC(=O)c1ccccc1)c1ccccc1`, for which the Potency result in assay [1], in assay [2], in assay [3], in assay [5], in [7] and in [8] was “inactive” in each case. The Potency entry in [9], in assay [11], in assay [12], in assay [13] and in assay [18] was “inactive” throughout. Further, the call in assay [4], in [6], in [10] and in [17] was inactive. Besides, the Potency in assay [14] was 35.5 µM (active) and 39.9 µM (active); in assay [15] it was 8.91 µM (active) and 14.2 µM (active); in [16], 5.01 µM (active) and 8.94 µM (active).

Regarding `CCCCCCCCCCCCc1ccccc1`, the Potency entry in assay [1], in assay [2], in assay [3], in assay [5], in assay [7] and in assay [8] was “inactive” in each case. Also, the Potency result in [9], in assay [11], in assay [12], in [13], in assay [14] and in assay [15] was “inactive” throughout. The Potency entry in assay [16] and in assay [18] was “inactive” in each case. For the same compound, the compound was classed as inactive in assay [4], in assay [6] and in [10].

As to `CSCCC=O`, the Potency entry in [1], in [2], in [3], in assay [5], in assay [7] and in assay [8] was “inactive” in each case. Further, the Potency entry in assay [9], in assay [11], in assay [12], in assay [13] and in assay [18] was “inactive” each time. The result in assay [4], in [6], in assay [10] and in assay [17] was inactive. In addition, the Potency was 75.8 µM (active) and 7.1 µM (active) in assay [14]; 35.6 µM (active) in [15]; 19 µM (active) and 4.48 µM (active) in assay [16].

Take `Cc1ccc(N(C)C)cc1`: the Potency entry in [1], in assay [2], in assay [3], in assay [5], in assay [7] and in assay [8] was “inactive” in each case. Besides, the Potency entry in [9], in assay [11], in assay [12], in [15], in assay [16] and in [18] was “inactive” each time. Also, the compound was classed as inactive in assay [4], in [6], in [10] and in assay [17]. In addition, the Potency result in assay [14] was “inactive and 50.2 µM (active)”.

For `FC(F)(F)c1ccc(Cl)c(Cl)c1`, the Potency entry in assay [1], in assay [2], in [3], in assay [5], in assay [7] and in assay [9] was “inactive” each time. In addition, the Potency entry in [11], in [12], in [13], in assay [14] and in assay [15] was “inactive” in each case. The outcome in assay [4], in assay [6], in assay [10] and in assay [17] was inactive.

In the case of `O=c1[nH]c(=O)n([C@H]2C[C@H](O)[C@@H](CO)O2)cc1Br`, the Potency entry in assay [1], in assay [2], in assay [3], in assay [5], in assay [7] and in assay [8] was “inactive” in each case. Moreover, the Potency entry in assay [9], in assay [11], in assay [20], in assay [14], in assay [15] and in assay [18] was “inactive” throughout. Further, the result in assay [4], in assay [6], in [10] and in assay [17] was inactive. For the same compound, the Potency was 12.4 µM (active) and inactive in assay [12]; 4.47 µM (active) in assay [19]; 40.6 µM (active) and inactive in assay [16].
